Data on 94 molecules can be found in PubChem BioAssay AID463190 (Sanford-Burnham Center for Chemical Genomics, 2010).

Several values for one entry are separate records, joined by “and”; a condition that tells them apart may be missing. Identical values can stand only once. Hit rate of the full screen: of about 330,000 compounds, about 7,300 (2.2%) were called active. Only a selection was taken, and actives are over-represented in it overall. A number with no mark means an inactive call.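 Rule for the calls: active = inhibition of at least 40%; inactive = the rest.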

This assay is described as follows: growth inhibition of tim10-1 ts yeast – luminescence, uHTS, primary screen (AID 463190).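 Note: mutant grown at 25 °C; 0% = DMSO wells with yeast and 100% = wells holding no yeast.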 Particulars: S. cerevisiae tim10-1 ts strain growth, BacTiter-Glo, 24 h; at 20 µM; stronger effect = higher value.
The term inhibition denotes the relative decrease from the control value, in per cent. With `N/C(=N\OC(=O)CCCC(=O)O)c1ncc(C(F)(F)F)cc1Cl`, the inhibition is 1.66%. For `COc1ccccc1CC(NC(C)=O)C(=O)NC1CCN(C(=O)Nc2ccccc2Cl)CC1` (centres undefined), the inhibition is 12%. The same measure for `O=C(Oc1ccc([N+](=O)[O-])cc1)c1ccc(Cl)c(S(=O)(=O)N2CCCCC2)c1`: 38.7%; for `COc1ccc(C(=O)Nc2ccccc2C(=O)N/N=C/c2ccc(O)c(OC)c2)cc1`: 97% (active). The same measure for `CN1C(=O)c2ccc(C(=O)Nc3ccc(Br)cn3)cc2C1=O`: 6.17%. The same measure for `CC(C)(C)c1cc(C(=O)N/N=C/c2ccc([N+](=O)[O-])s2)n[nH]1`: 32%. In the case of `COC(=O)N(NC(=O)C(O)(C(C)C)C(C)C)c1ccccc1`, the inhibition is -7.63%. The same measure for `C/C=C(\C)C(=O)NCCN1C2=NC[C@H](Cc3ccc(O)cc3)N2C[C@@H]1Cc1ccc(OC)cc1`: -7.43%; for `CC(C)Cc1nnc(NC(=O)CN2C(=O)NC3(CCCCC3)C2=O)s1`: -6.92%. The same measure for `Cc1sc2nc(CC(N)=O)[nH]c(=O)c2c1-c1ccccc1`: 6.26%; for `Cc1cc(C)c2c(n1)sc1c(=O)n(-c3ccccc3)c(=O)[nH]c12`: 4.48%; for `CCCCCCCCn1c2c(c(=N)c3c1CCC3)CCCC2`: 49.1% (active). As for `CCOc1ccc(NC(=O)CN(C)C(=O)c2c(C)noc2C)cc1OCC`, the figure is -5.08%; as for `CC(c1cccnc1)N(CCN(C)C)C(=O)Nc1ccc(Cl)c(Cl)c1` (centres undefined), 4.37%; as for `O=C(Nc1ccccc1Cl)/C(Cl)=C(\Cl)S(=O)c1ccccc1` (centres undefined), 78.1% (active). Regarding `CC(Sc1nn(-c2ccc(Cl)cc2)c(=S)s1)C(=O)NCC1CCCO1` (centres undefined), the inhibition was 25.6%. On to `Brc1ccc2nc(N3CCCC3)sc2c1`, for which the inhibition is 22.5%. As for `Cc1nc(NC(=O)c2cccc(Cl)c2)sc1-c1csc(Nc2cccc(Cl)c2)n1`, the figure is -8.28%; as for `COC(=O)c1c(C)[nH]c(C(=O)/C=C/c2ccc(Cl)cc2)c1C`, 5.77%. As for `CC(=O)Oc1ccc(C(=O)Nc2nccs2)cc1`, the figure is 8.42%; as for `CCOCCn1c(-c2ccccc2)nc2ccccc21`, -13.4%. As for `O=C(COc1ccccc1F)NNC(=O)c1ccc(N2CCCCC2)c([N+](=O)[O-])c1`, the figure is 41.3% (active); as for `CC(C)OC(=O)c1sc2nc3c(cc2c1N)C(=O)CCC3`, -8.03%. As for `Cc1ccc(NC(=O)CSc2cccc3cccnc23)c(C)c1`, the inhibition is 25.4%. As for `CCOC(=O)c1c(N)nn(C(=O)c2ccccc2)c1-c1ccccc1`, the figure is 41.5% (active). The same measure for `CC(=O)N1CCCc2cc(S(=O)(=O)N3CCCC(C(=O)N4CCN(c5cccc(Cl)c5)CC4)C3)ccc21` (centres undefined): 10.1%; for `Cc1ccc(-c2cn3cc([N+](=O)[O-])ccc3n2)cc1`: -1.69%; for `CN1c2ccccc2-c2nc3ccccc3n2C1c1ccco1` (centres undefined): 42.1% (active). As for `CCC(C)c1ccccc1NC(=O)CN(C)CC(=O)Nc1ccccc1SC` (centres undefined), the figure is 11.9%; as for `CN=C1C=C/C(=N/N=c2\ccn(O)cc2C)C=C1C`, 16.6%. On to `C/C=C/C=C/C(=O)OCC(=O)Nc1ccc(Cl)cc1`, for which the inhibition is 15.8%. Take `CCCc1cc(C(=O)Nc2ccc(Cl)cn2)cs1`: the inhibition was 27.7%. For the molecule `CC(CCN1CCN=C1N(C)C)c1ccccc1` (centres undefined), the inhibition was -14.7%. As for `Cc1ccc(NS(=O)(=O)c2c(C)[nH]c(=O)[nH]c2=O)cc1C`, the figure is 0.26%; as for `O=C(OCC(=O)N1CCN(c2ccccc2)CC1)c1ccc([N+](=O)[O-])s1`, 11.9%; as for `O=C(CSc1cccc2cccnc12)N/N=C/c1cccnc1`, 51.7% (active).

`COC(=O)CCc1sc(Nc2ccc(Br)cc2)nc1-c1ccc(OC)cc1`: the inhibition is 46.4% (active).

As to `COc1ccc2ccn(C)c2c1`, the inhibition was -6.1%.

Turning to `CNC(C)C#Cc1ccc2sc3cc(OC)c(OC)cc3c(=O)c2c1` (centres undefined), the inhibition was 43.4% (active).

For the molecule `O=C(COC(=O)CCc1ccc(S(=O)(=O)N2CCOCC2)cc1)Nc1cccc(Cl)c1`, the inhibition is 5.19%. As to `Cc1nc2nc(C)c(CCC(=O)N3CCN(c4ccccc4)CC3)c(C)n2n1`, the inhibition is 1.14%. Regarding `COc1cccc(CNc2nc(C(F)(F)F)nc3ccccc23)c1`, the inhibition is 39.2%. As for `O=C(/C=C/c1cccs1)c1cc(Cl)ccc1OC(=O)N1CCOCC1`, the figure is 50.2% (active); as for `COc1cnc(-c2ccccn2)nc1Oc1ccc(C(C)(C)C)cc1`, 35%.

`Cc1ccc2c(c1)C1CN(C)CCC1N2S(=O)(=O)c1ccc(Oc2ccc([N+](=O)[O-])cc2)cc1` (centres undefined): the inhibition was 43.1% (active). As for `O=C(c1cc(=O)c2ccccc2o1)N1CCN(c2ccccc2)CC1`, the figure is 5.8%. As for `CC(=O)c1cccc(OCC(=O)OCC(=O)Nc2cc(S(=O)(=O)N3CCCCC3)ccc2C)c1`, the inhibition is 1.6%. The same measure for `Cc1ccc(-c2ccc(/C=C(\C#N)C(N)=S)o2)c([N+](=O)[O-])c1`: 57.3% (active); for `CCN(Cc1ccncc1)C(=O)CCc1ccccc1`: -0.112%. The same measure for `Cc1ccc(CCNC(=O)C2CCN(S(=O)(=O)N3CCCC3)CC2)cc1`: 4.68%. As for `CCC(C(=O)N1CCN(S(=O)(=O)c2sc(C(=O)O)c(C)c2C(=O)O)CC1)c1ccccc1` (centres undefined), the figure is -6.62%. Turning to `O=C(O)c1cccc(S(=O)(=O)N2CC=C(c3ccccc3)CC2)c1`, the inhibition was 13.4%. As for `Cc1ccc(Sc2cc(N3CCOCC3)nc(-c3ccccc3)n2)cc1`, the figure is 20.9%. As for `COCCN(C(=O)C(C)C)c1nnc(-c2ccc(C(C)(C)C)cc2)s1`, the figure is 38.1%; as for `N/C(=N\OC(=O)CCc1ccccc1)c1cccnc1`, 21.7%; as for `CC(C)(C)OC(=O)C[C@@H]1C/C=C\C[C@@H](CC(=O)N[C@H](CO)Cc2ccccc2)C(=O)NCCOC1=O`, -5.51%. The same measure for `CCc1nc(C)cn1S(=O)(=O)c1cc(OC)c(C)cc1C`: 14.4%; for `Cc1ccc(SC(CC(=O)c2ccc(C(C)(C)C)cc2)C(=O)O)cc1` (centres undefined): 40.7% (active); for `O=S(=O)(c1ccc(Br)cc1)c1nc(-c2ccccc2)oc1N1CCOCC1`: 19.8%.

Consider `COc1ccccc1-n1ccnc1SCC(=O)NC(C)(C)C`, for which the inhibition is 4.37%. In the case of `COc1ccc(/C=C/C2=CC(C)(C)NC(=S)N2)c(OC)c1`, the inhibition is 42.8% (active).

On to `CCOc1ccc(OCc2cccc(C(=O)N(CC)CC)c2)cc1`, for which the inhibition was 21.6%. As for `COc1ccc(/C(C)=N/NC(=O)c2ccc3nc[nH]c3c2)cc1`, the figure is 52.3% (active); as for `Cc1ccc(S(=O)(=O)N2CCC(C(=O)NCCC3=CCCCC3)CC2)cc1C`, -3%; as for `COc1ccc(C2C(C(=O)Nc3ccccc3OC)=C(C)Nc3nnnn32)c(OC)c1` (centres undefined), 0.795%. As for `O=C(Nc1ccc2oc(-c3ccc4ccccc4c3)nc2c1)c1cccs1`, the figure is 3.31%. The same measure for `Cc1onc(-c2ccccc2)c1C(=O)NNC(=S)NC(=O)c1ccc(F)cc1`: 29.6%; for `CCOC(=O)c1ccccc1CN1C(=O)c2ccccc2S1(=O)=O`: 43.5% (active).

With `COC(=O)c1cc2c(N)c(C(=O)c3ccc(Cl)cc3)sc2nc1C(OC)OC`, the inhibition is 10.6%. The same measure for `O=C1CSC(=S)N1c1ccc(O)cc1`: -38.8%; for `CN1CN(C)c2ccc([N+](=O)[O-])c3cccc1c23`: 9.35%.

On to `CCc1n[nH]c(=S)n1/N=C/c1c[nH]c2ccc(Br)cc12`, for which the inhibition is 12%. Take `CC(C)(C)NC(=O)NC(=O)COC(=O)C1c2ccccc2Oc2ccccc21`: the inhibition is 23.3%. The same measure for `O=C(c1cc2cc(Br)cc(Br)c2oc1=O)N1CCOCC1`: 7.28%; for `CCOC(=O)c1c(-c2ccccc2)oc2ccc(OCC(=O)NN)cc12`: 45.4% (active). As for `CN(c1ccc(OCC(=O)O)cc1)S(=O)(=O)c1ccc2ccccc2c1`, the figure is 11.1%. `COc1ccc(NS(=O)(=O)c2ccc(Oc3c(C#N)cccc3C#N)cc2)cc1`: the inhibition is -28.8%. The same measure for `COc1ccc(CNC(=O)COC(=O)/C=C/c2ccc(S(=O)(=O)N3CCOCC3)cc2)cc1`: 20%; for `CCCCOC(=O)CCCc1ccc([N+](=O)[O-])cc1[N+](=O)[O-]`: 28.7%; for `CCOC(=O)/C(N=Nc1cc(C(=O)O)cc(C(=O)O)c1)=C(\O)CCl`: 11%. The same measure for `Nc1cc(OC(=O)c2ccccc2Br)nn1S(=O)(=O)c1ccccc1`: 57.5% (active); for `C/C=C/c1ccc(OCCCCN2CCC(C)CC2)c(OC)c1`: 15.8%. As for `COc1ccccc1N1CCN(C(=O)c2cc(=O)c3cc(C)cc(C)c3o2)CC1`, the figure is 45.3% (active); as for `Cc1nc2ccc(C(=O)N3CCSCC3)cc2s1`, 4.92%; as for `O=C(O)Cc1csc(-c2cccc(Oc3ccccc3)c2)n1`, 7.9% and -6.65%.

For `CC(=O)NC(CC(=O)Nc1cccc(S(=O)(=O)N2CCCC2)c1)c1ccccc1` (centres undefined), the inhibition is 19.9%. As for `CCc1cc(C(=O)c2ccc(OC)cc2)c(NC(=O)CN2CCN(C)CC2)s1`, the figure is 17.7%; as for `Oc1[nH]c2ccc(Br)cc2c1N=Nc1nn[nH]n1`, 16.7%; as for `O=C(CCNS(=O)(=O)c1ccc(Br)cc1)NCC1CCCO1` (centres undefined), 1.09%.

In the case of `CCOC(=O)Cc1csc(SCc2cc(=O)oc3cc(O)ccc23)n1`, the inhibition is 12.7%. Take `CCS(=O)(=O)c1cc([N+](=O)[O-])c(Sc2ccccc2N)s1`: the inhibition was 7.45%. For `CN(C)CCCN(C(=O)c1ccc(S(=O)(=O)N2CCCCCC2)cc1)c1nc2cc3c(cc2s1)OCCO3`, the inhibition is 27.4%. As for `CCCCn1c(N)c(N(CCC(C)C)C(=O)COC(=O)c2ccc(CC)cc2)c(=O)[nH]c1=O`, the figure is 9.31%; as for `OCc1nc(CO)n(Cc2ccccc2)n1`, 4.38%.
